# Compounds with a hit are over-represented: about 7.8% of the library has one in this group of screens.
# HCV inh: qHTS Assay for Inhibitors of Hepatitis C Virus (HCV); Huh7.5.1 HCVcc-Cre infection, luciferase reporter, 44 h; 340,000 compounds, 3.4% hits; Potency, µM (top dose mostly 41.8 µM), for the others: at the top dose activity change, negative = inhibition, most hits filed as inhibitors; active = well fitted inhibition curve with a large enough effect; inconclusive = small, poorly fitted or top-dose-only effect, or another doubt; inactive = no such curve, though single readings can be large or run the other way; also: potency is read from the fitted curve at half-maximal effect
#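 Reporter virus HCVcc-Cre (~0.5 moi) infects cells exposed to compound; seeding density 1,000 cells/well with 4 h settling beforehand. Luminescence, 15 sec read, taken 44 h post-infection following a 15 min RT substrate incubation.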
# Lassa entry inh: qHTS for Inhibitors of binding or entry into cells for Lassa Virus. Lassa virus pseudotype entry inhibition, cell reporter. 300,000 compounds, 1.2% hits. Potency, µM (top dose mostly 37.9 µM), inactives show at the highest dose activity change, negative = inhibition, actives largely listed as inhibitors; calls by dose curve; tested in HEK293 cells; also: potency is read from the fitted curve at half-maximal effect; nearly all actives have a fitted effect of over 50% in size
# Vaccinia mCherry: qHTS for Stage-Specific Inhibitors of Vaccinia Orthopoxvirus: mCherry Reporter Primary qHTS; Vaccinia virus mCherry reporter infection, fluorescence; Potency, µM (highest dose often 36.5 µM), inactives show at the top dose activity change, negative = inhibition, actives largely listed as inhibitors; 310,000 compounds, 0.63% hits; AID 720579, 2013; calls by dose curve; tested in A549 cells; also: potency is read from the fitted curve at half-maximal effect; nearly all actives have a fitted effect of over 35% in size
# HCMV antiviral: qHTS Assay for inhibitors of the human cytomegalovirus (HCMV); 410,000 compounds, 4.5% hits; HFF cells, HCMV-luciferase reporter, 72 h; hits give low values; activity change, negative = inhibition, % at 57.5 µM; in the data active = activity change below about -60%; inconclusive = no clear call, values can overlap the other calls; inactive = above about -39%
#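 Two compound doses tested in HFFs infected with HCMV-luciferase, MOI 1 PFU/cell, 72 h at 37C. Lysate luminescence read with OneGlo; data normalized against buffer-only and 10uM Salinomycin inhibitor controls.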
# MARV entry inh: qHTS for inhibitors of binding or entry into cells for Marburg Virus; Marburg virus pseudotyped entry inhibition, cell reporter; Potency, µM (series often up to 37.8 µM), for the others: at the top dose activity change, negative = inhibition, usual class: inhibitors; 300,000 compounds, 1.8% hits; AID 540276, 2011; calls by dose curve; tested in HEK293 cells; also: potency is read from the fitted curve at half-maximal effect
# VACV Venus inh: qHTS for Stage-Specific Inhibitors of Vaccinia Orthopoxvirus: Venus Reporter Primary qHTS; Vaccinia virus Venus reporter expression, fluorescence; Potency, µM (series often up to 36.5 µM), for inactives: at the top dose activity change, negative = inhibition, hits mostly inhibitors; 330,000 compounds, 0.46% hits; AID 720580, 2013; calls by dose curve; tested in A549 cells; also: potency is read from the fitted curve at half-maximal effect; nearly all actives have a fitted effect of over 30% in size
# Numbers without * were called inactive; i = inactive; u = inconclusive; x = no result shown; [ ] = dose if it differs, or a comment. % is scaled to controls: 0 for no effect and ±100 for the full control effect.
SMILES,HCV inh,Lassa entry inh,Vaccinia mCherry,HCMV antiviral,MARV entry inh,VACV Venus inh
Nc1ccccc1SC(CC(=O)c1ccccc1)c1ccccc1 (stereo not drawn),x,x,-8.8%,x,x,-0.8%
COc1cc(NC(=O)c2ccccc2Cl)c2ncccc2c1,10µM*,x,x,29.2,x,x
COc1cc(OC)c(OC)cc1CN1CCOc2ccc(CN3CCN(C(C)=O)CC3)cc2C1,x,x,-14.9%,x,x,-9.9%
Cc1onc(-c2ccccc2)c1C(=O)N1CCCC(C)(C(=O)NS(=O)(=O)C2CC2)C1 (stereo not drawn),x,x,12.1%,0.3,x,28.1%
Cc1cc(NC(=O)C2CCC2)n(-c2ccccn2)n1,10µM*,-10.4%,i,36.1,-5.1%,-16.3%
Nc1cc(S(=O)(=O)Nc2ccc(Cl)cc2)ccc1N1CCOCC1,u,u,u,-72.0*,u,-12.9%
OC1CCCN(Cc2cn(Cc3ccccc3)nc2-c2cc3ccccc3o2)C1 (stereo not drawn),u,-1.1%,-6.7%,-25.2,25.9µM*,-14.4%
O=C(N/N=C/c1c(O)n(-c2ccccc2Cl)c(=O)c2ccccc12)C1COc2ccccc2O1 (stereo not drawn),-4.4%,u,-16.0%,x,u,-0.6%
COc1ccc(NC(=O)CCS(=O)(=O)c2nc(-c3ccc4c(c3)OCO4)cc(C(F)(F)F)n2)cc1,x,-31.7%[46.1 µM],i,-75.8*,-17.1%[46.1 µM],-14.1%
CCOC(=O)c1c(C)[nH]c2cc(Br)c(OC)cc12,5.62µM*,1.8%,x,27.3,-24.6%,-17.6%
COc1ccc(OC)c(S(=O)(=O)NCc2ccc3c(c2)CCN3C(=O)c2cccc(C)c2)c1,x,u,-27.0%,-79.9*,x,-21.5%
CSc1nn(Cc2cccc(Cl)c2)c(N(C(C)=O)C(C)=O)c1S(=O)(=O)c1ccccc1,x,u,u,-19.3,-22.7%[46.1 µM],u
Cc1nn(Cc2c(Cl)cccc2Cl)c(C)c1NC(=O)c1cc(C(C)C)on1,u,x,-24.1%,-98.0*,x,-19.8%
N#CC1=C(N)NC(SCc2ccc(F)cc2)=C(C#N)C12CCCCC2,u,u,x,-26.2,7.94µM*,u
COc1ccc(/C(N)=N/OC(=O)c2ccco2)cc1,16.1%,7.08µM*,0.7%,79.1,u,3.8%
Cc1cccc(Cn2nnc3c(=O)[nH]c(C4CCCN(C(=O)c5ccccc5Cl)C4)nc32)c1 (stereo not drawn),x,-26.6%[46.1 µM],-4.4%,-10.8,u,-8.5%
CC(C)C(=O)Nc1ccc(COc2ccccc2CN(Cc2ccccc2)C(=O)OC(C)(C)C)cc1,-5.0%[8.37 µM],x,u,-74.3*,x,6.0%
O=C(O)CN1C(=O)/C(=C\c2cccc(OCc3ccccc3F)c2)SC1=S,-6.7%,7.5%,-3.8%,-75.6*,27.4%[46.1 µM],2.0%
OCCNc1nc(-c2ccccc2)nc2ccccc12,7.94µM*,-24.5%,i,73.9,-0.8%[46.1 µM],-12.0%
CCOc1ccccc1CNC(=O)c1ccc2c(c1)N(Cc1ccc(C)cc1)CCS2,x,x,-23.5%,-19.9,u,-20.6%
CCC1CCC2(CC1)NC(=O)N(CC(=O)Nc1cccc(S(=O)(=O)N(C)c3ccccc3)c1)C2=O (stereo not drawn),8.91µM*,x,x,-13.2,x,x
O=C(Nc1nnc(SCC(=O)N2CCCc3ccccc32)s1)c1cccc2ccccc12,12.0%,-4.3%,-14.6%,-37.9,2.7%,-13.7%
Cc1cccc(C(=O)N2c3ncnn3C3(CCCCC3)[C@@H]3CCCC[C@@H]32)c1,x,0.5%[46.1 µM],-14.4%,-7.3,-19.2%[46.1 µM],-9.6%
CCn1c(C)cc(/C=C2/NC(=O)N(c3ccccc3)C2=O)c1C,-16.9%,u,x,-12.6,-24.5%,x
COc1ccc(Oc2nc3ccccc3n3cccc23)cc1,11.2µM*,-7.2%,x,-26.1,-21.6%,-24.3%
SMILES,HCV inh,Lassa entry inh,Vaccinia mCherry,HCMV antiviral,MARV entry inh,VACV Venus inh
CNc1nc(N2CCCN(C)CC2)nc2cc(OC)c(OC)cc12,x,x,-14.0%,x,x,-9.9%
CN(C)CCNC(=O)c1sc2nc(-c3ccccc3)cc(C(F)(F)F)c2c1N,10µM*,u,u,-9.2,5.01µM*,u
CC(=O)c1ccc(NC(=O)CN2CCC(C(=O)c3ccc(F)cc3)CC2)cc1,u,-26.9%,-18.6%,17.1,-24.3%[46.1 µM],-10.0%
COc1ccc(C2=NCC(C)n3nc4ccccc4c32)cc1 (stereo not drawn),x,x,x,9.0,x,x
CCC(C)(C)NC(=O)c1cc([N+](=O)[O-])ccc1N1CCOCC1,18.3%,14.4%,-3.1%,8.7,19.5%,-6.6%
COc1cc(F)ccc1-c1csc(C(NC(C)=O)c2ccccc2)n1 (stereo not drawn),x,x,i,38.0,x,-20.9%
CCCCC(=O)NC1(C(F)(F)F)C(=O)Nc2c1c(=O)[nH]c(=O)n2-c1ccc(F)cc1 (stereo not drawn),x,9.3%[46.1 µM],-6.1%,17.3,x,0.4%
C#CCOCCOCCOCCNc1nc(N2CCN(C(=O)CCCCCCCCCCNC(=O)[C@@H](CCC(=O)O)n3cc(CCCCCN)nn3)CC2)nc(N2CCN(C(=O)CCCCCCCCCCNC(=O)[C@H]([C@@H](C)CC)n3cc(CCCCCN)nn3)CC2)n1,u,x,i,x,x,u
COc1ccc(Cl)cc1NCCC(O)c1ccc(F)cc1 (stereo not drawn),7.08µM*,x,x,-29.6,x,x
COc1cc2c(cc1OC)CN(C(=O)c1ccncc1)CC2,9.1%,x,x,-3.9,x,x
COc1ccc(C(=O)Nc2ccc(OCc3ccccc3)cc2)cc1[N+](=O)[O-],u,-8.9%,x,10.2,u,x
CCc1ccc(-n2c(SCC(=O)NC(C)CC)nc3n[nH]c(C)c3c2=N)cc1 (stereo not drawn),x,-11.3%[46.1 µM],-29.4%,u,x,-26.2%
Cc1ccccc1C(=O)Nc1nc(-c2ccc(Br)cc2)ns1,x,2.7%[46.1 µM],u,-95.5*,-2.5%[46.1 µM],u
CCSc1ncc(Cl)c(C(=O)Nc2sc3c(c2C(=O)NCc2cccnc2)CCCC3)n1,10µM*,-22.8%,i,-15.5,-1.8%,-9.0%
Oc1ccccc1C1=NN(c2ccccc2)C(c2ccc(F)cc2)C1 (stereo not drawn),-18.5%,-23.5%[46.1 µM],-26.0%,-73.7*,-9.8%[46.1 µM],-4.4%
Brc1ccc(-c2csc(N3CCOCC3)n2)cc1,11.2µM*,x,x,6.6,x,x
O=S(=O)(Cc1cc(Cl)nc(-c2ccncc2)n1)c1ccccc1,u,-6.7%,-3.0%,-65.8*,u,-3.6%
CCN(CC)C(=O)CSc1nc(C)cc(C)c1C#N,4.8%,7.9%[46.1 µM],i,-14.5,0.7%[46.1 µM],-13.5%
Cc1oc(-c2cccc(Cl)c2)nc1Cn1c(SCc2ccc(F)cc2)nc2cccnc21,x,17.3%[46.1 µM],-9.7%,38.7,x,-16.8%
CCOC(=O)C(CC)n1nc(C)c2c(C)n(-c3ccc(C)cc3)nc2c1=O (stereo not drawn),x,8.9%[46.1 µM],-7.7%,u,1.9%[46.1 µM],-10.5%
C#CCOCCOCCOCCNc1nc(N2CCN(C(=O)CCCCCCCCCCNC(=O)[C@H]([C@@H](C)CC)n3cc(CCCCCN)nn3)CC2)nc(N2CCN(C(=O)CCCCCCCCCCNC(=O)[C@@H]([C@H](C)CC)n3cc(CCCCCN)nn3)CC2)n1,-9.7%,x,x,x,x,x

# Screening data as filed in PubChem BioAssay.
